# Source: ChEMBL document CHEMBL3988442, “University of Dundee, Small-Polar-MMV Screening Library” (2021)
# The campaign covered roughly 85,000 compounds. About 440 (0.52%) showed an effect of 50% or more. Many of the other results were omitted from the sample, so strong results are more common in it than they were.
# Test: In vitro enzyme assay to detect hydrolysis of chlorophenol red-beta-D-[…] directly proportional to the number of Toxoplasma stably expressing beta-galactosidase
# Assay type: functional, organism-based, Toxoplasma gondii
# Set-up: scale not given: in the data most compounds retested in dose-response had high values
Structure (SMILES),Percent Effect (50 µM),Percent Effect (10 µM)
CNc1ncc2c(n1)CN(CCc1ccc(Cl)cc1)C2=O,–,-35.33%
Cc1cccc(Cn2cc(Br)c(NS(C)(=O)=O)n2)c1,–,46.94%
O=C(CCCc1cn[nH]c1)N1CCS(=O)(=O)CC1,-1.399%,–
O=C(NCCSCc1cccc(Cl)c1)C1CNCCO1 (stereo unspecified),4.575%,–
CCn1cc(S(=O)(=O)N2CCNCC2)c(C)n1,-15.85%,–
CNc1cccnc1N(C)C,57.74%,–
CC(=O)Nc1nc2c(s1)CCCC2,-6.719%,–
CC(N)c1ccccc1N1CCOCC1 (stereo unspecified),0.1688%,–
NCc1cc(Br)c2c(c1)OCO2,33.59%,–
CCn1ccnc1C(C)N (stereo unspecified),1.366%,–
Cc1ccc(CNC(=O)N2Cc3ccccc3C2)cn1,-21.35%,–
c1ccc(OCC2CC3(CCN(Cc4ccncc4)CC3)CO2)nc1 (stereo unspecified),–,-2.51%
O=C(c1cnsn1)N1CC=C(c2ccccc2)CC1,3.694%,–
Cc1cc(NC(=O)c2ccc(S(C)(=O)=O)cc2)no1,1.537%,–
NCC(=O)c1ccncc1,-6.113%,–
Clc1ccc(CSc2cnn[nH]2)s1,-14.75%,–
CC(NC(=O)NCCCN1CCCC1=O)c1ccco1 (stereo unspecified),-1.872%,–
CCOc1ccc(Cl)cc1C(N)=O,-6.805%,–
Cc1ccc(CNC(=O)C2CCCCC(=O)N2)o1 (stereo unspecified),50.04%,–
O=C(NCc1cccnc1)c1cn2cccnc2n1,-2.314%,–
O=C1CCCN1CCCNCc1cccs1,4.585%,–

Structure (SMILES),Percent Effect (50 µM),Percent Effect (10 µM)
O=C(c1ccc2c(c1)OCCCO2)N1CCCC(n2cccn2)C1 (stereo unspecified),–,55.61%
CCCc1cc(=O)[nH]c(-n2nc(C3CC3)cc2N)n1,–,94.33%
NC1CCN(C(=O)C2CCCC2)C1 (stereo unspecified),2.86%,–
CC(=O)NCCCS(=O)(=O)c1ncccc1Cl,60.86%,–
NC1CCN(C(=O)Nc2ccccc2)C1 (stereo unspecified),93.84%,–
CC(N)c1ccc(N2CCCCC2=O)cc1 (stereo unspecified),3.622%,–
Cc1c(Cl)cccc1NC(=O)CSc1nnc[nH]1,-6.056%,–
O=C(NCC(O)C1CC1)c1cccnc1C(F)(F)F (stereo unspecified),-5.668%,–
CN(CCOCCO)CCOc1ccc(F)cc1,15.3%,–
CC(C)(C)NC(=O)CNC(C)(C)c1nccs1,-6.241%,–
c1ccc(N2CCCC2)nc1,-4.186%,–
Cc1cc(=O)[nH]c(-n2nc(C3CC3)cc2N)n1,–,28.72%
CCc1ccc(C(=O)N2CCN(CCS(C)(=O)=O)CC2)o1,–,-13.13%
COC(=O)C1CCN(C(=O)C2CCCO2)CC1 (stereo unspecified),-8.272%,–
CNc1cccc2cccnc12,-1.4%,–
Cc1c(S(=O)(=O)N2CCC(N)CC2)cnn1C,-0.6017%,–
CN(C)CC1CNCCO1 (stereo unspecified),-14.23%,–
O=c1[nH]cccc1-c1nccc(C2(c3ccccc3Cl)CCNCC2)n1,–,22.57%
CCc1cnc(CNC(=O)NCc2cnn(C)c2)s1,-4.497%,–
CNCc1ccc(OCc2ccc3c(c2)OCCO3)cc1.Cl,–,14.53%
CNCc1ccc(N(C)C)nc1,-20.16%,–

Structure (SMILES),Percent Effect (50 µM),Percent Effect (10 µM)
O=C(NCCSCc1ccco1)c1cccnc1O,-3.309%,–
CC(C)C(CC(=O)NCC(N)=O)c1ccccc1 (stereo unspecified),0.4392%,–
NC(=O)CCSc1nc2ncccn2n1,-6.184%,–
Cc1nnc2n1N=C(c1cccs1)CS2,-17.29%,–
Cc1noc(C)c1C(=O)N(C)C1CCS(=O)(=O)C1 (stereo unspecified),-15.63%,–
CNCC1CCS(=O)(=O)C1 (stereo unspecified),7.416%,–
N#CCC(=O)Nc1ccccc1I,0.5556%,–
Cc1c(-c2nc(-c3cccc(CN4CCOCC4)c3)no2)cnn1C,–,8.571%
Cc1nc(N2CCN(C(=O)c3ccccc3)CC2)c2c(n1)c(C)nn2C,–,-7.412%
Cc1cc(C(=O)NCc2ccc(CO)cc2)cc(C)n1,4.895%,–
O=C(NCc1ccc2c(c1)OCO2)Nc1nccs1,-9.702%,–
COCCN(C)Cc1ccnc(N)c1,-7.11%,–
COc1ccccc1NC(=O)CC#N,50.64%,–
Cc1ccc(C2COCCN2)o1 (stereo unspecified),3.644%,–
N#CCCNC(=O)CN1CCCC1,96.45%,–
Nc1cc(N2CCC(c3cc(Cc4ccccc4)n[nH]3)CC2)ccn1,–,67.3%
CC(C)(CC1CCCNC1)C(N)=O (stereo unspecified),7.36%,–
CCC(C)NC(=O)NC1CCN(c2ccccn2)CC1 (stereo unspecified),-18.28%,–
O=C(CCCNC(=O)C1CCCO1)Nc1ccc(Cl)cc1 (stereo unspecified),–,23.23%
